In PubChem BioAssay one finds z-score data, which are given here for 36 molecules.

SMILES strings stand for the structures.
Note: test concentration not given here.

A short description of one assay: compound effects on differentiated 3T3-L1 adipocyte viability – cell-based, 3T3-L1 adipocytes, calcein-AM fluorescence, 48 h, basal, profiling panel (AID 1163). As to conditions: 3T3-L1 adipocytes viability, higher = more signal.
`COC(=O)[C@H]1COC(c2ccc(OCCCO)cc2)=N1`: the z-score is 0.568.

For the molecule `O=C1[C@H]2[C@H]3[C@H](O)[C@H](O)CC(=NOC[C@@H](O)COCc4ccco4)[C@H]3CC[C@H]2C(=O)N1Cc1ccc2c(c1)OCO2`, the z-score was -0.672.

For `CC[C@@H](c1ccccc1)n1c(=O)n2n(c1=O)[C@H]1[C@H](O)[C@@H]3O[C@@H]3C(=NOCC=C(C)CCC=C(C)C)[C@H]1CC2`, the z-score was 0.722.

In the case of `C[C@@H](c1ccccc1)N1C(=O)[C@H]2[C@H]3[C@H](O)[C@H](O)CC(=NOC[C@@H](O)COCc4ccco4)[C@@H]3CC[C@H]2C1=O`, the z-score is -0.837.

As for `CO[C@H]1O[C@H](CO)[C@@H](OC(=O)Nc2ccc3c(c2)OCO3)[C@H](OC(=O)Nc2ccccc2-c2ccccc2)[C@@H]1OC(=O)Nc1ccccc1-c1ccccc1`, the z-score was -0.0426.

In the case of `NCCCCCNC(=O)[C@@H]1C[C@@H]2C(=O)N3CCC[C@H]3C(=O)N2[C@@H]1c1cccc(OCCO)c1`, the z-score was 0.571.

Consider `C[C@@H]1C=CCC(=O)OC[C@H](C)C(=O)N2CCC[C@H]2C(=O)OC1`, for which the z-score is 0.0764.

`CCCC=C(CCC)[C@@H](NC(=O)c1ccc(-c2ccccc2)cc1)c1ccc(C(=O)OC)cc1`: the z-score is -1.51.

For the molecule `CCOC(=O)[C@H](Cc1ccccc1)NC(=O)CCC1CC(OC(=O)NCc2ccc3c(c2)OCO3)CC2(CCCC(COC(=O)NCC3CCCCC3)O2)O1` (stereo partly specified), the z-score was -0.0963.

On to `COc1ccc(COC(=O)NN=C2C[C@@H](O)[C@@H](O)[C@@H]3[C@@H]4C(=O)N(c5ccc(F)cc5F)C(=O)[C@@H]4CC[C@@H]23)cc1`, for which the z-score is 0.257.

Turning to `CC(C)[C@@H](OCc1ccccc1)[C@H](C)C=NO[C@H](C)c1cn([C@H](CO)Cc2ccccc2)nn1`, the z-score was 0.315.

On to `COC(=O)[C@H](C)NC(=O)CCC1CC(OC(=O)NCc2cccc3ccccc23)CC2(CCCC(COC(=O)NCCc3ccc(Cl)cc3)O2)O1` (stereo partly specified), for which the z-score was 0.118.

For `COc1ccc(-c2nc3c(c4c2C[C@H](C)OC4)CN(CCC(C)C)CC3)cc1`, the z-score was -0.49.

Take `O=C(NN=C1C[C@@H](O)[C@@H](O)[C@@H]2[C@@H]3C(=O)N(c4cccc(Oc5ccccc5)c4)C(=O)[C@@H]3CC[C@H]12)OCc1ccccc1`: the z-score was -0.205.

Consider `CCOC(=O)CCN1C(=O)[C@H]2[C@H]3[C@H](O)[C@H](O)CC(=NNC(=O)OCc4ccc(OC)cc4)[C@@H]3CC[C@H]2C1=O`, for which the z-score was -0.426.

For `CCN1C(=O)[C@H]2[C@H]3[C@H](O)C=CC(=O)[C@@H]3CC[C@H]2C1=O`, the z-score is 0.368.

Consider `C=C(CCCC)C(=O)CC[C@@H](OC(C)=O)c1cccc(OCCO)c1`, for which the z-score is -1.33.

For the molecule `O=C1C[C@]2(c3ccc([N+](=O)[O-])cc3)C(=O)N(CCN3CCOCC3)c3cc(CO)ccc3[C@H]2N1CC12CC3CC(CC(C3)C1)C2`, the z-score is 0.15.

For the molecule `[N-]=[N+]=NCc1ccccc1[C@@H]1OC(c2ccc(OCCCO)cc2)=N[C@]1(Cc1ccccc1)C(=O)N1CCOCC1`, the z-score is 0.146.

For the molecule `CC(C)N1CC=CC23O[C@@H]4C=CCCOC(=O)C4[C@H]2C(=O)N(CCCCCCO)[C@@H]3C1=O` (stereo partly specified), the z-score is -0.505.

Regarding `CCCNC(=O)[C@@H]1c2ccccc2C(=O)N(Cc2ccccc2Cl)[C@H]1c1ccc(CO)cc1`, the z-score was 1.42.

As for `CCN1C(=O)[C@H]2[C@H]3[C@H](O)[C@H](O)CC(=NOCc4ccccc4)[C@H]3CC[C@H]2C1=O`, the z-score is -0.0387.

For the molecule `C[C@H](c1ccccc1)N1C(=O)[C@H]2[C@H]3[C@H](O)[C@H](O)CC(=O)[C@@H]3CC[C@H]2C1=O`, the z-score was -0.0863.

For the molecule `COC(=O)C1=C(C)[C@@H](O)[C@@H](C)[C@H](c2c(OC)c(OC)c(C)c(OC)c2OC)O1`, the z-score is -0.63.

As for `CC(=O)OC[C@H]1O[C@H](CC=NOC[C@@H](C)[C@H](OCc2ccccc2)C(C)C)C=C[C@@H]1OC(C)=O`, the z-score was -0.612.

A short description of the next assay: compound effects on hepatocellular carcinoma cell viability – HepG2, calcein-AM fluorescence, 48 h, basal, profiling panel (AID 1164). To be noted: higher = more signal.
As to `COCCCNC(=O)[C@@]1(Sc2ccc(C)cc2)CC(=O)N(Cc2ccccc2)[C@@H]1c1ccc(CO)cc1I`, the z-score was 0.264.

For `COC(=O)[C@H](C)NC(=O)CCC1CC(OC(=O)NCCc2ccc(F)cc2)CC2(CCCC(COC(=O)NCC(c3ccccc3)c3ccccc3)O2)O1` (stereo partly specified), the z-score is -0.972.

`COc1ccccc1CN1C(=O)c2ccccc2[C@@H](C(=O)NCC(F)(F)F)[C@@H]1c1ccc(CO)cc1`: the z-score is 1.67.

For the molecule `Cc1cc2c(c(=O)o1)[C@H](O)[C@H]1O[C@H]1C2=O`, the z-score was -1.03.

With `CCN(CC)c1ccc(N2CC=CC34O[C@@H]5/C=C\CCC(C)OC(=O)C5[C@H]3C(=O)N(CCCO)[C@@H]4C2=O)cc1` (stereo partly specified), the z-score is 0.109.

Regarding `O=C1O[C@@H](c2ccccc2)[C@@H](c2ccccc2)N2[C@@H](c3ccccc3OCCO)[C@]3(C(=O)Nc4ccc(C#CCCO)cc43)[C@@H](C(=O)O)[C@H]12`, the z-score was -0.173.

On to `COc1ccc([Si](C)(C)[C@@H]2[C@@H](CC(=O)N3CCC[C@H]3CO)O[C@]3(C(=O)N(Cc4cccc(N5CCC5=O)c4)c4ccccc43)[C@H]2C)cc1`, for which the z-score is -4.16.

Turning to `CC(C)(C)N1CC=CC23O[C@@H]4C=CCCOC(=O)C4[C@H]2C(=O)N(CCCCCO)[C@@H]3C1=O` (stereo partly specified), the z-score was 2.16.

For `COc1cccc([C@@H]2Oc3ccc(Br)cc3C(=O)[C@H]2O)c1`, the z-score was -1.24.

For the molecule `CO[C@H]1COC(=O)[C@@H]2CCCN2C(=O)CC=C[C@@H](C)[C@H](OC)COC(=O)CC=C[C@@H]1C`, the z-score is 1.01.

As to `CC(CCN1CCc2nc(-c3ccccc3)c(-c3ccccc3)cc2C1)=NO[C@H](C)c1cn([C@@H]2COC[C@H]2O)nn1`, the z-score was 1.2.

Regarding `COC(=O)[C@H]1COC(c2ccc(OCCCO)cc2)=N1`, the z-score is -0.344.

For the molecule `O=C1[C@H]2[C@H]3[C@H](O)[C@H](O)CC(=NOC[C@@H](O)COCc4ccco4)[C@H]3CC[C@H]2C(=O)N1Cc1ccc2c(c1)OCO2`, the z-score was -1.05.

As to `CC[C@@H](c1ccccc1)n1c(=O)n2n(c1=O)[C@H]1[C@H](O)[C@@H]3O[C@@H]3C(=NOCC=C(C)CCC=C(C)C)[C@H]1CC2`, the z-score is -1.48.

As to `C[C@@H](c1ccccc1)N1C(=O)[C@H]2[C@H]3[C@H](O)[C@H](O)CC(=NOC[C@@H](O)COCc4ccco4)[C@@H]3CC[C@H]2C1=O`, the z-score is -0.78.

With `CO[C@H]1O[C@H](CO)[C@@H](OC(=O)Nc2ccc3c(c2)OCO3)[C@H](OC(=O)Nc2ccccc2-c2ccccc2)[C@@H]1OC(=O)Nc1ccccc1-c1ccccc1`, the z-score was -0.251.

Take `NCCCCCNC(=O)[C@@H]1C[C@@H]2C(=O)N3CCC[C@H]3C(=O)N2[C@@H]1c1cccc(OCCO)c1`: the z-score was -0.168.

Turning to `C[C@@H]1C=CCC(=O)OC[C@H](C)C(=O)N2CCC[C@H]2C(=O)OC1`, the z-score is -0.492.

Regarding `CCCC=C(CCC)[C@@H](NC(=O)c1ccc(-c2ccccc2)cc1)c1ccc(C(=O)OC)cc1`, the z-score is -0.166.

As for `CCOC(=O)[C@H](Cc1ccccc1)NC(=O)CCC1CC(OC(=O)NCc2ccc3c(c2)OCO3)CC2(CCCC(COC(=O)NCC3CCCCC3)O2)O1` (stereo partly specified), the z-score was -0.264.

As to `COc1ccc(COC(=O)NN=C2C[C@@H](O)[C@@H](O)[C@@H]3[C@@H]4C(=O)N(c5ccc(F)cc5F)C(=O)[C@@H]4CC[C@@H]23)cc1`, the z-score was -0.987.

For the molecule `CC(C)[C@@H](OCc1ccccc1)[C@H](C)C=NO[C@H](C)c1cn([C@H](CO)Cc2ccccc2)nn1`, the z-score was 0.235.

Take `COC(=O)[C@H](C)NC(=O)CCC1CC(OC(=O)NCc2cccc3ccccc23)CC2(CCCC(COC(=O)NCCc3ccc(Cl)cc3)O2)O1` (stereo partly specified): the z-score was 0.0326.

As for `COc1ccc(-c2nc3c(c4c2C[C@H](C)OC4)CN(CCC(C)C)CC3)cc1`, the z-score was 0.443.

As to `O=C(NN=C1C[C@@H](O)[C@@H](O)[C@@H]2[C@@H]3C(=O)N(c4cccc(Oc5ccccc5)c4)C(=O)[C@@H]3CC[C@H]12)OCc1ccccc1`, the z-score was -0.943.

Take `CCOC(=O)CCN1C(=O)[C@H]2[C@H]3[C@H](O)[C@H](O)CC(=NNC(=O)OCc4ccc(OC)cc4)[C@@H]3CC[C@H]2C1=O`: the z-score is -0.367.

As for `CCN1C(=O)[C@H]2[C@H]3[C@H](O)C=CC(=O)[C@@H]3CC[C@H]2C1=O`, the z-score is 0.733.

With `C=C(CCCC)C(=O)CC[C@@H](OC(C)=O)c1cccc(OCCO)c1`, the z-score is -2.45.

For the molecule `O=C1C[C@]2(c3ccc([N+](=O)[O-])cc3)C(=O)N(CCN3CCOCC3)c3cc(CO)ccc3[C@H]2N1CC12CC3CC(CC(C3)C1)C2`, the z-score is -0.227.

As to `[N-]=[N+]=NCc1ccccc1[C@@H]1OC(c2ccc(OCCCO)cc2)=N[C@]1(Cc1ccccc1)C(=O)N1CCOCC1`, the z-score was 1.45.

As for `CC(C)N1CC=CC23O[C@@H]4C=CCCOC(=O)C4[C@H]2C(=O)N(CCCCCCO)[C@@H]3C1=O` (stereo partly specified), the z-score was 0.677.

On to `CCCNC(=O)[C@@H]1c2ccccc2C(=O)N(Cc2ccccc2Cl)[C@H]1c1ccc(CO)cc1`, for which the z-score is 2.37.

Take `CCN1C(=O)[C@H]2[C@H]3[C@H](O)[C@H](O)CC(=NOCc4ccccc4)[C@H]3CC[C@H]2C1=O`: the z-score is -0.228.

As for `C[C@H](c1ccccc1)N1C(=O)[C@H]2[C@H]3[C@H](O)[C@H](O)CC(=O)[C@@H]3CC[C@H]2C1=O`, the z-score is -0.254.

As to `COC(=O)C1=C(C)[C@@H](O)[C@@H](C)[C@H](c2c(OC)c(OC)c(C)c(OC)c2OC)O1`, the z-score was 0.287.

On to `CC(=O)OC[C@H]1O[C@H](CC=NOC[C@@H](C)[C@H](OCc2ccccc2)C(C)C)C=C[C@@H]1OC(C)=O`, for which the z-score was -1.02.
